Screening results (PubChem)
Cdc42 wt GTP: modulators (inhibitors or activators) of GTP binding to human Cdc42 wildtype; GST-Cdc42 beads, Bodipy-GTP binding, flow cytometry; actives lie on both sides; actives 0.2% (n = 190,000); AID 761; P60953; percent activity (GTP binding), % at 10 µM;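 active = percent activity GTP binding at least 20 points away from the 100% baseline, either down as inhibitor or up as activator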;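 note: median bead fluorescence of bound Bodipy-FL-GTP at 100 nM; 0% = excess unlabeled GTP control and 100% = no compound control; below 100% means less GTP binding so inhibitor and above means activator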
Target sequence (P60953 whole entry, looked up): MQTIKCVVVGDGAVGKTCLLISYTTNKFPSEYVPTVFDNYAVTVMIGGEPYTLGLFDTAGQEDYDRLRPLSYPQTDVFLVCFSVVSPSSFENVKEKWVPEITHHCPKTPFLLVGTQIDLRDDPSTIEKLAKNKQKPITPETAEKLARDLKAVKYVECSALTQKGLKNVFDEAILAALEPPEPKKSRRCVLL
Rac1 act GTP bind: alters GTP binding to activated mutant human Rac1 | actives 0.11% (n = 190,000) | percent activity (GTP binding), % at 10 µM | GST-Rac1 activated beads, fluorescent GTP binding, flow cytometry; actives lie on both sides; 100% means binding = to untreated wells;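 active = GTP binding at least 20 percentage points away from the 100% baseline, in either direction, so actives lie on both sides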
Rab2A wt mod: changes GTP binding to wildtype dog Rab2A, up or down; GTP binding activity, % at 10 µM; actives 0.19% (n = 190,000); GST-Rab2 wt beads, Bodipy-GTP binding, flow cytometry; AID 760; P61105;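 active = GTP binding activity at least 20 points away from 100%, either lowered or raised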;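 note: 0% = beads with excess unlabeled GTP and 100% = no-compound control corrected for plate trend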
Rac1 wt GTP bind: modulators of human Rac1 wildtype GTP binding | GTP binding activity (% of control), % at 10 µM | GST-Rac1 beads, fluorescent GTP binding, flow cytometry; actives lie on both sides; 0 = cold GTP competed, 100 = untreated | actives 0.27% (n = 190,000) | P63000;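 active = GTP binding activity at least 20 points away from the 100% control level, either lower or higher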
Rab7 wt GTP bind: dog Rab7 wildtype GTP binding, inhibitors and activators | GTP binding activity (percent of control), % at 10 µM | actives 0.055% (n = 190,000) | GST-Rab7 beads, fluorescent GTP binding, flow cytometry; actives lie on both sides; untreated = 100%, excess cold GTP = 0%;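 active = fluorescent GTP binding to Rab7 beads changed by at least 20 points from the 100% baseline, either direction, mostly lower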;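 note: median green fluorescence of bound Bodipy-FL-GTP per Rab7 bead population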
HRas wt GTP: human HRas wildtype GTP binding, change in either direction; P01112; GST-Ras wt beads, Bodipy-FL-GTP binding, flow cytometry; actives lie on both sides; GTP binding activity, % at 10 µM; actives 0.14% (n = 190,000);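 active = GTP binding activity at least 20% away from the 100% baseline, either lowered as inhibitor or raised as activator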;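 note: 0% = unlabeled GTP competition control and 100% = no-compound control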
Target sequence (P01112 whole entry, looked up): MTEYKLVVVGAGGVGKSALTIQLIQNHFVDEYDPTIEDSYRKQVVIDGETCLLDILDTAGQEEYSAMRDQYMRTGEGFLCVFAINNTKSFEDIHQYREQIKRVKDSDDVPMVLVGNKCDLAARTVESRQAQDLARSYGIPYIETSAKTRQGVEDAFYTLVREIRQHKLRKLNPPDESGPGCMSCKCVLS
Active calls of the source: *; . = no result given; [ ] = dose if it differs, or a comment. Rows were chosen to be rich in hits. Some 0.4% of all compounds tested hit in one or more screens of this group.

SMILES	Cdc42 wt GTP	Rac1 act GTP bind	Rab2A wt mod	Rac1 wt GTP bind	Rab7 wt GTP bind	HRas wt GTP
N#CCCN(C(=O)COc1ccc(Cl)cc1Cl)c1ccccc1	98	98	99	105	99	99
O=C(NCc1cccnc1)c1cccn2c(=O)c3sccc3nc12	87	86	82	76*	91	87
COc1ccc(Cn2c(N)c(C#N)c3nc4ccccc4nc32)cc1	99	97	97	99	99	96
Cc1ccccc1C(=O)Nc1ccc2c(C#N)c3nc4ccccc4nc3n2c1	88	88	76*	76*	89	80
O=C(Nc1ncc(Cc2cccc(C(F)(F)F)c2)s1)c1ccc(-c2cccc([N+](=O)[O-])c2)o1	98	92	94	96	96	91
CCN1/C(=C\C=C2\C(=O)N(C)C(=S)N2C)Sc2ccccc21	97	88	94	88	93	83
CCCc1nc2oc3c(=O)[nH]cnc3c2c2c1CCCC2	82	85	81	79*	93	82
COC(=O)c1cc(Br)c(N)cc1OC	96	94	94	99	94	96
Cc1ccc(C)n1N1C(=O)/C(=C\c2ccc(Cl)cc2)SC1=S	92	91	92	92	96	95
O=C(N/N=C/c1ccc([N+](=O)[O-])o1)c1cn(-c2ccccc2)nc1-c1ccccc1	89	92	83	82	96	85
Clc1ccccc1-c1ccc(/C=N/Nc2nncc(-c3ccccc3)n2)o1	84	86	85	79*	97	91
COc1ccc(S(=O)(=O)N(CC(=O)N/N=C/c2cccs2)c2cc(C)cc(C)c2)cc1OC	98	99	98	104	98	100
CCOC(=O)c1sc2ncn(/N=C/c3ccc(O)c(OC)c3)c(=O)c2c1C	91	93	95	99	103	98
O=C1NC(=Nc2ccc(O)cc2)S/C1=C/c1ccco1	95	93	93	95	94	93
CCOc1ccc(CCNC(=O)COC(=O)c2cc(OC)c(OC)c(OC)c2)cc1OCC	99	97	100	101	101	100
Cc1ccc(-c2csc3nc4c5ccccc5c(NCCCN5CCOCC5)nn4c(=O)c23)cc1	57*	82	59*	60*	95	60*
c1ccc2oc(-c3csc(N4CCOCC4)n3)cc2c1	92	97	94	96	97	95
CCC(=O)c1ccc(OCC(=O)O)c(OC)c1	105	104	101	122*[activator]	96	100
Cc1cc(C)c2nc(NNC(=O)c3cc(=O)c4ccccc4o3)sc2c1	77*	71*	79*	80	96	82
CCCCCCN(C(=O)CCCCCN1C(=O)NC(c2ccc(-c3ccccc3)cc2)C(C(=O)OCc2ccccc2)=C1C)C(C(=O)NCCCC)c1ccc(O)cc1 (stereo unspecified)	98	98	101	109	102	103
CCn1c2ccccc2c2nnc(SCC(=O)NCCOC)nc21	97	99	35*	105	100	101
O=C(O)c1cccc(NC(=S)N/N=C/c2ccccc2OCc2ccc(Br)cc2)c1	89	94	93	94	98	97
Cn1c(=O)c2c(nc(N3CCc4ccccc4C3)n2C)n(C)c1=O	80*	83	81	69*	85	81
O=C(Nc1ccccc1Cl)c1ccccc1Cc1ccccc1	105	106	102	111	103	105
COc1cc2c(-c3ccc(O)cc3)nc3c(c(C)nn3-c3ccccc3)c2cc1OC	93	99	97	99	101	97
SMILES	Cdc42 wt GTP	Rac1 act GTP bind	Rab2A wt mod	Rac1 wt GTP bind	Rab7 wt GTP bind	HRas wt GTP
CCn1cc(C(=O)OCC(=O)c2cc(C)n(-c3ccccc3)c2C)c(=O)c2ccc(C)nc21	87	87	90	90	100	93
CCOC(=O)c1c(C)[nH]c(C)c1C(=O)COc1ncnc2cc([N+](=O)[O-])ccc12	64*	81	63*	63*	74*	70*
Cn1c(C(=O)OCC(=O)NCc2ccco2)cc2sccc21	101	99	100	105	98	99
O=C(O)c1ccccc1Sc1ncnc2sc3c(c12)CCC3	129*[activator]	123*[activator]	124*[activator]	123*[activator]	107	121*[activator]
O=C(C#Cc1ccccc1)c1cccc([N+](=O)[O-])c1	74*	71*	83	84	91	87
Cc1nc2sccn2c1-c1nc(-c2cc3ccccc3o2)cs1	83	91	77*	79*	87	81
COc1ccc2cc(C)c3nnc(SCc4cccnc4)n3c2c1	79*	90	83	86	95	82
CCCS(=O)(=O)c1nnnn1-c1cccc(OC)c1	80	78*	89	91	90	91
CCn1cc(C(=O)OCC(=O)c2cc(C)n(-c3cccc(C(F)(F)F)c3)c2C)c(=O)c2ccc(C)nc21	79*	74*	72*	70*	83	80
O=C(O)/C=C\C(=O)Nc1cccc(C(=O)Nc2cccc(O)c2)c1	85	89	83	76*	95	87
O=C(N/N=C/c1c(O)n(-c2ccccc2Cl)c(=O)c2ccccc12)c1cccnc1	91	94	93	94	94	93
Cc1ccc(/C=N/N(C)C2=NS(=O)(=O)c3ccccc32)o1	64*	82	65*	64*	90	66*
Cc1cc(NC(=O)c2cccc(C(=O)Nc3cc(C)on3)n2)no1	79*	91	80	88	93	80
O=C(NNc1nc(-c2ccccc2)c2cc(Br)ccc2n1)c1ccc(S(=O)(=O)N2CCOCC2)cc1	82	87	75*	67*	84	81
CCCCC(=O)Nc1sc2c(c1C#N)CC(C)(C)OC2	103	100	98	107	104	101
O=[N+]([O-])c1ccc(/C=N/N=C/c2ccc([N+](=O)[O-])o2)o1	92	90	91	95	91	91
O=C(O)c1cccc(S(=O)(=O)Nc2ccccc2Cl)c1	101	98	97	97	99	98
COC(=O)C1=NN(C(=O)c2cccc(Br)c2)C(O)(c2ccc(Cl)cc2)C1 (stereo unspecified)	78*	79*	82	85	94	85
CC(C)NC(=S)N(CCc1ccncc1)C(C)C	97	96	99	98	105	99
Cc1ccc(O)c(N=Cc2cc(Cc3ccccc3)cc([N+](=O)[O-])c2O)c1	76*	68*	74*	77*	79*	82
COc1cc(C)c2c(c1C=O)Oc1c(c(C)c(O)c3c1C(O)OC3=O)OC2=O (stereo unspecified)	78*	76*	80	80	84	81
